Laboratory results taken from PubChem BioAssay.
For some of these results: Results with a measured potency or affinity are listed apart. Inconclusive results are not listed. The source made the active and inactive calls.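 Rule for the calls, unless noted: active = a dose-response fit showing signal loss, with half-maximal concentration no higher than twice the top tested dose; inconclusive = flat fit between 30% and 70% signal loss, or poor fit; inactive = the rest.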

Legend:
[1] = Cryptococcus neoformans growth inhibition, dose response, Alamar Blue, cherry-picks (AID 686998;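 active = falling signal with fitted half-maximal potency no higher than twice the top valid tested dose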)
[2] = inducers of Cryptococcus neoformans cell lysis, dose response, AK release luminescence, cherry-picks (AID 687000;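 active = fitted dose curve reaches 40% lysis signal rise at or below the highest valid concentration tested for that sample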;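 note: luminescent detection of adenylate kinase leaking from lysed yeast; 0% = median neutral control signal and 100% = double that signal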)
[3] = HepG2 cell cytotoxicity, dose response, cytotoxicity control, cherry-picks, set 2 (AID 687002)
[4] = binders of probe aFSTL3 on microarray, primary screen, stem cell growth factor project, biochemical, small-molecule microarray, fluorescence 635/667 (AID 1064); details: higher = more signal;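 note: measures binding of the biotinylated anti-FSTL3 antibody to printed compounds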
[5] = binders from COS7 lysate, DM2A8 probe, primary screen, torsin A project, cell lysate, small-molecule microarray, fluorescence 635/667 (AID 1065); details: higher = more signal, COS7 lysate expressing mutant human TOR1A
[6] = binders of probe aFGF2 on microarray, primary screen, stem cell growth factor project, biochemical, small-molecule microarray, fluorescence 635/667 (AID 1067); details: higher = more signal;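 note: measures binding of biotinylated aFGF2 protein to printed compounds on slides; z-score merges feature fluorescence and signal-to-noise across triplicate slides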
[7] = binders of probe aFGF10 on microarray, primary screen, stem cell growth factor project, biochemical, small-molecule microarray, fluorescence 635/667 (AID 1071); details: higher = more signal;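 note: score merges 667 nm spot intensity and signal to noise from triplicate slides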
[8] = molecular target: Neurogenic locus notch homolog protein 2 (Homo sapiens) (UniProt Q04721); experiment: Notch2 binders on small-molecule microarrays, primary screen, biochemical, small-molecule microarray, 635 nm fluorescence, stem cell growth factors (AID 1073); details: Notch2 binding, higher = more signal
Chain of Neurogenic locus notch homolog protein 2 (Homo sapiens) (Q04721 whole entry, looked up, canonical isoform): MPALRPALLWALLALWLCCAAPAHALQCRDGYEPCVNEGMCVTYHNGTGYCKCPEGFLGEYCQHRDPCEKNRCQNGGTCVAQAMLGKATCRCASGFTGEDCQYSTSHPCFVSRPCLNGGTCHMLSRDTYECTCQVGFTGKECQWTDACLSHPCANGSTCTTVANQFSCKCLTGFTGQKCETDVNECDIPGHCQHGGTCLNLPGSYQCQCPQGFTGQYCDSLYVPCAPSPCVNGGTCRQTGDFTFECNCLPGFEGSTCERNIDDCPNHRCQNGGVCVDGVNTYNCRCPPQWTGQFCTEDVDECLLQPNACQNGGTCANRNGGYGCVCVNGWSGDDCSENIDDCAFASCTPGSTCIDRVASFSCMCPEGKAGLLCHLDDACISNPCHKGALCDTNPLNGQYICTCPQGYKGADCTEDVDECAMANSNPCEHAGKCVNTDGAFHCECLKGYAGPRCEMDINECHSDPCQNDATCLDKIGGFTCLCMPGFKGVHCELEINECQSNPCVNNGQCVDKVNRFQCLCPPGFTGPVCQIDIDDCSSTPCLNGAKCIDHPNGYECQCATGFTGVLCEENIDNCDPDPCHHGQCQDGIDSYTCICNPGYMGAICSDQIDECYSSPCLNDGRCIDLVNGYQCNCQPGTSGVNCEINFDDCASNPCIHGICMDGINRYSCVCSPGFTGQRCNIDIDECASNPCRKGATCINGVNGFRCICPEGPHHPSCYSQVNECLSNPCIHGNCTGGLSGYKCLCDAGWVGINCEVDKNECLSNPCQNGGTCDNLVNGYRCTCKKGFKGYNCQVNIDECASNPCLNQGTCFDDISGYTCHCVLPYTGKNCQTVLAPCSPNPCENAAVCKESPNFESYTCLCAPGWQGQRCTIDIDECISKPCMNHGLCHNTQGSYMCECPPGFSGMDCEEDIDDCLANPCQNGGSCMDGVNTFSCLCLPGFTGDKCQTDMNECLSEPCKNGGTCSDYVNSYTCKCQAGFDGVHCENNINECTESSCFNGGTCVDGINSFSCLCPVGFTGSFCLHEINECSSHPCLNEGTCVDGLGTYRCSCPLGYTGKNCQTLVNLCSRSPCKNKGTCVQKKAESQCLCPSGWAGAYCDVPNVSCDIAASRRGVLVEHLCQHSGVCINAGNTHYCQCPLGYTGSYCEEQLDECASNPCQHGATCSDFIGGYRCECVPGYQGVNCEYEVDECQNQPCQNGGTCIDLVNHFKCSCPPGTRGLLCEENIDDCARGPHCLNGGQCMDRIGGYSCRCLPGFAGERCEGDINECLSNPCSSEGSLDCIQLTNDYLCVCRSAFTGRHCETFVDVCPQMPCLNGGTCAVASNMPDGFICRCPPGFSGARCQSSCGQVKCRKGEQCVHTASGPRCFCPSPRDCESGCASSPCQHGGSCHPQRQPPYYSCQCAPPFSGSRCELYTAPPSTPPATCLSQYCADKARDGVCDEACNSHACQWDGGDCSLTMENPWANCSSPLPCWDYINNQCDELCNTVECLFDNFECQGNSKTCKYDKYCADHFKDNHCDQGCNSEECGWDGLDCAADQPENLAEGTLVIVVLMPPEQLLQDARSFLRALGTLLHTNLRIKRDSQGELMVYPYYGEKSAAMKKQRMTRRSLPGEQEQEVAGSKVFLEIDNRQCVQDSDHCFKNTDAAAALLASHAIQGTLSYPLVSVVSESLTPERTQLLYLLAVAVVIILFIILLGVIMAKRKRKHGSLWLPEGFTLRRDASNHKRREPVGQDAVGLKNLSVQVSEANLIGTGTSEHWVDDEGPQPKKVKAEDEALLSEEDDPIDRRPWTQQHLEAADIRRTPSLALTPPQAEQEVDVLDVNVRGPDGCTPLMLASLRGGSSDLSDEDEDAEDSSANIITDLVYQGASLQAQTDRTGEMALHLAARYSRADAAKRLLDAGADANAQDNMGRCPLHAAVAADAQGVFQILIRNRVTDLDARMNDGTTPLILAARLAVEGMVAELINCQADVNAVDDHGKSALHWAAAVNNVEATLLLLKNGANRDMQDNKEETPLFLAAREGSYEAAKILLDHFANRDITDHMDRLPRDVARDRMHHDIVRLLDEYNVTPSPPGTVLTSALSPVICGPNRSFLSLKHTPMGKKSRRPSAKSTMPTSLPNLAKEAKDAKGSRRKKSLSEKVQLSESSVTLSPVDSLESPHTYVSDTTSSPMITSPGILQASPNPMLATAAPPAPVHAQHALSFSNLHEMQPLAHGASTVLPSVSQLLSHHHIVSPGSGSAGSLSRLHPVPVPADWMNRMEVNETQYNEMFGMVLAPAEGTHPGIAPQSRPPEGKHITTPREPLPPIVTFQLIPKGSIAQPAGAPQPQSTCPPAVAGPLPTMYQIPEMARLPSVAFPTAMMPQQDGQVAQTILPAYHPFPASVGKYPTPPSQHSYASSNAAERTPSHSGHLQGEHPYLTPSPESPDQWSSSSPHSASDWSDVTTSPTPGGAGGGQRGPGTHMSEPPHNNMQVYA

[9] = molecular target: Pro-neuregulin-1, membrane-bound isoform (Homo sapiens) (UniProt Q02297); experiment: NRG1 binders on small-molecule microarrays, primary screen, psychiatric disease protein project, biochemical, small-molecule microarray, fluorescence 635/667 (AID 1075); details: NRG1 binding, 635 nm fluorescence, higher = more signal;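 note: score combines 667 nm spot fluorescence with signal to noise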
Chain of Pro-neuregulin-1, membrane-bound isoform (Homo sapiens) (Q02297 whole entry, looked up, the tested form may be a part, canonical isoform): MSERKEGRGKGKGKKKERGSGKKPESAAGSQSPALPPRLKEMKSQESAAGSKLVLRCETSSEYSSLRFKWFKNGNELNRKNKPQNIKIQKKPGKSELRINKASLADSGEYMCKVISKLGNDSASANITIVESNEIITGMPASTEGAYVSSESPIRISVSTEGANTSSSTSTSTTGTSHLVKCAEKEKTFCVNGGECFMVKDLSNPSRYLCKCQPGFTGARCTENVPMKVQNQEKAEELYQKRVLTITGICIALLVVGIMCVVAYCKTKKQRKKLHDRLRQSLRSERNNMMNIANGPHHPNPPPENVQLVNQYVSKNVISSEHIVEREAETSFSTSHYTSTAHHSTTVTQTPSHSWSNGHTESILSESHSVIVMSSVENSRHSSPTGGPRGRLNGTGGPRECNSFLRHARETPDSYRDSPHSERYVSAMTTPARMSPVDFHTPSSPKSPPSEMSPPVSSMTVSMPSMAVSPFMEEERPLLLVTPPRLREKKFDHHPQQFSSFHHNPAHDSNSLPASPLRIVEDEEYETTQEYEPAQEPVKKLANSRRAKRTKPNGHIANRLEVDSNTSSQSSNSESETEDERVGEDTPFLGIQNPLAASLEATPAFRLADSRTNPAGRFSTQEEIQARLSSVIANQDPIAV

[10] = test system: Neuregulin-1 EGF-like domain; experiment: binders of neuregulin-1 EGF-like domain, primary screen, biochemical, small-molecule microarray, 635 nm fluorescence (AID 1081); details: small-molecule microarray binding, higher = more signal;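 note: binding of the protein to compounds printed on small-molecule microarray slides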
[11] = FRG1 promoter luciferase signal modulators, primary screen, FRG1 inhibition for FSHD, cell-based, C2C12 myotubes, firefly/Renilla luciferase, luminescence (AID 1084); details: higher = more signal, called active from +8 up or from −8 down
[12] = binders of probe aFST on microarray, primary screen, stem cell growth factor project, biochemical, small-molecule microarray, fluorescence 635/667 (AID 1086); details: higher = more signal;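 note: score merges 667 nm fluorescence with signal-to-noise of each printed compound spot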
[13] = binders of probe aHhip on microarray, primary screen, stem cell growth factor project, biochemical, small-molecule microarray, fluorescence 635/667 (AID 1087); details: higher = more signal;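 note: score merges spot fluorescence at 667nm with spot signal to noise ratio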
[14] = test system: PRMT1 (protein arginine N-methyltransferase 1); experiment: PRMT1 binders on small-molecule microarrays, primary screen, biochemical, small-molecule microarray, 635 nm fluorescence (AID 1088); details: small-molecule microarray binding, higher = more signal;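 note: binding of Prmt1 protein to compounds spotted on small-molecule microarray slides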
[15] = yeast growth modulation, basal conditions, primary screen, YJM789 clinical isolate, OD600, 24 h (AID 1089);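 note: growth of clinical yeast isolate S. cerevisiae YJM 789 seeded 1000 cells per well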; details: S. cerevisiae YJM789 growth, higher = more signal, called active from +8 up or from −8 down
[16] = fission yeast growth modulation, primary screen, strain 972, OD600, 24 h, no modulator (AID 1090);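 note: basal condition with compound alone and no growth modifier present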; details: S. pombe 972 growth, higher = more signal, called active from +8 up or from −8 down
[17] = S. cerevisiae growth modulation with rapamycin, primary screen, strain BY4716, OD600, 96 h (AID 1091); details: higher = more signal, called active from +8 up or from −8 down
[18] = molecular target: Torsin-1A-interacting protein 2 (Homo sapiens) (UniProt Q8NFQ8); experiment: LULL1 binders on small-molecule microarray, primary screen, cell lysate, human LULL1 lysate, 635/667 nm fluorescence (AID 1092); details: hLULL1 lysate binding, 635 nm fluorescence, higher = more signal;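 note: probe is lysate of COS7 cells overexpressing human LULL1; score merges per-feature 667 nm fluorescence with signal-to-noise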
Chain of Torsin-1A-interacting protein 2 (Homo sapiens) (Q8NFQ8 whole entry, looked up): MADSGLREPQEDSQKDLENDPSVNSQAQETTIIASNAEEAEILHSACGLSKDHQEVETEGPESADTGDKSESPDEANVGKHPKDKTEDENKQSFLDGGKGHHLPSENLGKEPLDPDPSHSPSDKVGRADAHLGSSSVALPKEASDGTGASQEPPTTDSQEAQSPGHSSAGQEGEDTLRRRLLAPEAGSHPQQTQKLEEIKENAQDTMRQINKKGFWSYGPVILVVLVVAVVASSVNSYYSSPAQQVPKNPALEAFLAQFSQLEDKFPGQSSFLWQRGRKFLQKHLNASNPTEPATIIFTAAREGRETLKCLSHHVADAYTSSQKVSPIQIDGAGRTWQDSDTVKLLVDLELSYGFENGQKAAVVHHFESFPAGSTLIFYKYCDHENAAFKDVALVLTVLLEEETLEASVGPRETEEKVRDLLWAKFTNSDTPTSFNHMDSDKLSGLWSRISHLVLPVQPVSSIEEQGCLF

[19] = E. coli growth modulation, two-sided OD650, primary screen, E. coli filamentation project, strain DRC41, 24 h (AID 1093); details: OD650, 24 h, higher = more signal, called active from +8 up or from −8 down;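 note: MC1000 strain lacking acrAB efflux and sulA so SOS filamentation is blocked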

| SMILES | outcome [1] | outcome [2] | outcome [3] | composite z-score [4] | composite z-score [5] | composite z-score [6] | composite z-score [7] | composite z-score [8] | composite z-score [9] | composite z-score [10] | z-score [11] | composite z-score [12] | composite z-score [13] | composite z-score [14] | z-score [15] | z-score [16] | z-score [17] | composite z-score [18] | z-score [19] |
| --- | --- | --- | --- | --- | --- | --- | --- | --- | --- | --- | --- | --- | --- | --- | --- | --- | --- | --- | --- |
| CC1CCCCN1C(=O)CSc1nc(C2CC2)nc2c1cnn2-c1ccccc1 (configuration not stated) | inactive | inactive | inactive |  |  |  |  |  |  |  |  |  |  |  |  |  |  |  |  |
| CN1C=C(C(=O)OCCS(C)(=O)=O)C(C(=O)OCCS(C)(=O)=O)=CC(CCCO)=CC1c1cccs1 (configuration not stated) |  |  |  | -0.329 | 0.58 | -0.197 | 0.239 | 0.907 | -0.362 | 0.269 | -0.234 (inactive) | 0.137 | 0.0664 | 1.13 | -0.444 (inactive) | -1.22 (inactive) | -2.42 (inactive) | 0.454 | 0.261 (inactive) |
| COc1ccc(CCNC(=O)[C@@]2(Sc3ccc(C)cc3)CC(=O)N(Cc3ccccc3)[C@@H]2c2ccc(CO)cc2I)cc1 |  |  |  | -1.07 | 0.461 | -0.187 | -0.111 | -0.0768 | 0.0114 | 0.388 | -1.58 (inactive) | -0.32 | -0.616 | 0.471 | 0.44 (inactive) | -1.66 (inactive) | 2.72 (inactive) | 1.87 | 0.485 (inactive) |
| C=C(COC)C(=O)CC[C@H](OC(=O)c1cccnc1)c1cccc(OCCO)c1 |  |  |  | 0.822 | 1.9 | 0.119 | 0.833 | -0.381 | -0.318 | 0.0423 | 0.0417 (inactive) | 0.331 | 0.503 | 1.36 | 1.25 (inactive) | -0.231 (inactive) | 1.56 (inactive) | 0.241 | 1.18 (inactive) |
| C=CC[C@]1(C(=O)N(C)C)N=C(c2ccc(OCCCO)cc2)O[C@H]1c1ccccc1CN=[N+]=[N-] |  |  |  | 0.876 | 1.42 | 0.0188 | 0.548 | 1.38 | 1.66 | 1.15 | -2.15 (inactive) | 1.43 | 0.184 | 1.09 | -1.01 (inactive) | -1.1 (inactive) | -1.52 (inactive) | 3.01 | 1.39 (inactive) |
